An excerpt weighted towards active compounds, which were near 18% of everything screened.
TDP1 inh: TDP1 (human) enzyme inhibition. Q9NUW8. recombinant TDP1, AlphaScreen DNA substrate cleavage. Potency, µM (series often up to 130 µM), without a hit: at the highest dose activity change, negative = inhibition, hits mostly inhibitors. hit rate 0.28% among 350,000; also: potency is read from the fitted curve at half-maximal effect; % is scaled to controls: 0 for no effect and ±100 for the full control effect; nearly all actives have a fitted effect of over 40% in size
Target sequence (Q9NUW8 whole entry, looked up): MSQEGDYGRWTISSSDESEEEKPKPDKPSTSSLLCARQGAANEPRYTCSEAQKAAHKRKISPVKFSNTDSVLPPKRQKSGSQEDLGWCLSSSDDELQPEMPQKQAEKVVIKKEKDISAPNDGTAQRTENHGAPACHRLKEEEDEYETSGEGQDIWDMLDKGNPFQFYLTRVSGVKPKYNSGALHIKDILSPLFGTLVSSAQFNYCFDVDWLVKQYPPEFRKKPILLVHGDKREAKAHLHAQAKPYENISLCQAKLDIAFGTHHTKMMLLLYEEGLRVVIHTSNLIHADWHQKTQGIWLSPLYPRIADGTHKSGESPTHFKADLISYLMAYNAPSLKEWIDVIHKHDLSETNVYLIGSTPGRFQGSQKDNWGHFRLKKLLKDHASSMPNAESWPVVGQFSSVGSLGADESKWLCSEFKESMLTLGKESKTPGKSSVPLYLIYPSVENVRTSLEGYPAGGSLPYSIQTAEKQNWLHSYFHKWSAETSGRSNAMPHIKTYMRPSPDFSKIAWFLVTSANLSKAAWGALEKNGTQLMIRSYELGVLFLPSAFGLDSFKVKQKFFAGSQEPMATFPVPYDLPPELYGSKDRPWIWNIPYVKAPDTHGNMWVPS
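Signal: AlphaScreen proximity between streptavidin donor and anti-FITC acceptor beads on intact substrate. Reaction: Tdp1 1 nM, substrate 15 nM final, 5 min RT after 15 min compound preincubation.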
HepG2 viability: HepG2 cytotoxicity, counter-screen for TGF-b inhibitors | HepG2 CAGA-GFP viability, ATP luminescence, 18 h | Potency, µM (doses to about 46.1 µM), for inactives: top-dose activity change, negative = cytotoxicity, actives largely listed as cytotoxic | hit rate 0.76% among 410,000; also: potency is read from the fitted curve at half-maximal effect
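HepG2 CAGA-GFP cells (1000/well, DMEM with 1% FBS) received compound, then TGF-beta at 500 pg/mL final, and were incubated 18 hours at 37 degrees C. Viability was read by CellTiter-Glo luminescence. Media-only wells were set as complete cell-killing and DMSO as no toxicity.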
DT40 TDP1 CPT: DT40-hTDP1 cell growth loss with CPT; chicken DT40 Tdp1-/-;hTDP1 cells + 20 nM CPT, ATP luminescence, 48 h; Potency, µM (top dose mostly 46.2 µM), without a hit: at the top dose activity change, negative = growth inhibition, usual class: inhibitors; hit rate 12% among 420,000; AID 686979; also: potency is read from the fitted curve at half-maximal effect; % is scaled to controls: 0 for no effect and ±100 for the full control effect; nearly all actives have a fitted effect of over 55% in size
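Chicken DT40 Tdp1-/- cells stably complemented with human TDP1 were seeded at 400 cells/well in medium containing 20 nM camptothecin, exposed to pin-transferred compounds, and grown at 37 °C for at least 48 hr. Viability was read as ATP luminescence.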
IL1B secr inh: inflammasome signaling inhibition, IL-1 beta readout; hit rate 4.7% among 360,000; THP-1 LPS/ATP IL-1B secretion, AlphaLISA, 16 h; active compounds read low; activity change, % at 57.5 µM; in the data active = activity change below about -50%; inconclusive = mostly about -30% to -49%; also: % is scaled to controls: 0 for no effect and ±100 for the full control effect
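Secreted IL-1B measured by AlphaLISA bead assay after 16 h compound exposure of THP-1 cells; compounds (final up to 57.5 uM) added 1 h before LPS (250 ng/mL) and ATP (1.25 mM) stimulation; lower signal means less secretion.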
TGFb inhibitor: inhibitors of TGF-b signaling; hit rate 1.2% among 410,000; Potency, µM (doses to about 46.1 µM), inactives show at the top dose activity, negative = inhibition, actives largely listed as inhibitors; HepG2 CAGA-GFP TGF-b/SMAD3 reporter, GFP fluorescence, 18 h; TGF-beta stimulated, 500 pg/mL final; also: potency is read from the fitted curve at half-maximal effect; % is scaled to controls: 0 for no effect and ±100 for the full control effect; nearly all actives have a fitted effect of over 65% in size
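Per well, imaged GFP fluorescence of HEPG2 CAGA-GFP cells gives the signal; cells get compound, then TGF-beta (500 pg/mL final), 18 h at 37 degrees C; %Activity versus -TGF-beta and +DMSO controls.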
TDP1 cell noCPT: qHTS for Inhibitors of human tyrosyl-DNA phosphodiesterase 1 (TDP1): qHTS in cells in absence of CPT; DT40 Tdp1-/- hTDP1 cells, no CPT, ATP luminescence, 48 h; Potency, µM (series often up to 46.2 µM), without a hit: at the highest dose activity change, negative = growth inhibition, most hits filed as inhibitors; hit rate 15% among 420,000; AID 686978, 2013; also: potency is read from the fitted curve at half-maximal effect; % is scaled to controls: 0 for no effect and ±100 for the full control effect; nearly all actives have a fitted effect of over 55% in size
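No-CPT arm: Tdp1-/-;hTDP1 DT40 cells (400/well) plus compounds, incubated ≥48 hr at 37 °C. Readout CellTiter-Glo luminescence.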
Numbers without * were called inactive; ? = inconclusive; nt = not tested or not shown; [ ] = another dose, or the depositor's remark. Unless noted, calls follow the shape of the dose curve; as a rule, active = well fitted curve in the direction sought with a large enough effect; inconclusive = small, poorly fitted or top-dose-only effect, or another doubt; inactive = no such curve, though single readings can be large; an effect the other way counts as inactive or inconclusive.

SMILES	TDP1 inh	HepG2 viability	DT40 TDP1 CPT	IL1B secr inh	TGFb inhibitor	TDP1 cell noCPT
O=C(Nc1ccccc1N1CCCC1)C1CCCO1 (stereo not given)	1%	-4%	0%	6	2%	-9%
CCSc1oc(-c2cccs2)nc1S(=O)(=O)c1ccccc1	0%	-5%	?	0	-13%	?
CCNC(=S)NN=C1c2ccccc2-c2ccccc21	10%	5%	3.7µM*	?	?	3.7µM*
CCOC(=O)N1CCN(C(=O)C2CCCN(S(=O)(=O)c3ccc(C)cc3)C2)CC1 (stereo not given)	3%	-15%	?	18	7%	16µM*
CCOc1ccc(-c2nnc3ccc(SCC(=O)Nc4nc5ccccc5s4)nn23)cc1	7%	-8%	?	15	0%	18µM*
N#CCSc1nnc(Cc2cccc3ccccc23)n1C1CCCCC1	4%	-3%	-25%	-65*	?	-20%
CCCCNC(=O)Cn1cnc2sc(C)c(S(=O)(=O)N3CCN(c4ccccc4OC)CC3)c2c1=O	0%	1%	?	10	-9%	-25%
N#Cc1ccc(CN2CCN(c3ccc(S(=O)(=O)N4CCCC4)cn3)CC2)cc1	1%	4%	-30%	0	5%	-10%
O=C(Nc1ccccc1)N1CCN(c2ccc(F)cc2)CC1	1%	-4%	?	?	-8%	?
Cc1ccc(Cl)cc1NC(=O)Cn1c(=O)n(Cc2ccccc2)c(=O)c2oc3ccccc3c21	3%	2%	?	nt	-12%	?
Cc1[nH]c2ccccc2c1C(=O)COC(=O)C1CC(O)CN1S(=O)(=O)c1ccc(Cl)cc1 (stereo not given)	2%	-39%	?	-76*	?	?
CCN(CC)c1ncnc2sc(C(=O)N3CCN(c4ccccc4)CC3)c(C)c12	3%	-1%	?	16	?	?
CCOC(=O)CSc1ccc(C(=O)NCCCN2CCOCC2)cc1[N+](=O)[O-]	nt	13%	-4%	-5	4%	-8%
CCOc1ccc(CN2CCN(S(=O)(=O)c3ccc(Cl)cc3)CC2)cc1	?	-23%	?	nt	?	?
O=C(CCCCCNC(=O)c1ccccc1)N/N=C/c1ccc(O)cc1O	11%	-28%	-19%	90	-26%	-30%
CCn1cc2nc(SCC(=O)Nc3ccc(OC)c(OC)c3)n(Cc3ccc(Cl)cc3)c(=O)c2n1	6%	-2%	18µM*	nt	-2%	?
COc1ccc(C2(C)NC(=O)NC2=O)cc1OC (stereo not given)	9%	13%	-10%	-2	-1%	0%
CCOC(=O)c1cccc(NC(=O)CCc2nc(-c3ccccc3F)no2)c1	-2%	-31%	23µM*	7	6%	?
COc1ccc(-c2csc3nc(-c4ccc(C)cc4)oc(=O)c23)cc1OC	-12%	-15%	9.2µM*	-1	-9%	10µM*
Cc1cc(Cl)ccc1NC(=O)NC1CCN(S(=O)(=O)c2ccc(F)cc2)CC1	6%	-11%	23µM*	-7	-12%	?
Cc1ccc(C)c(N2CCN(C(=O)C3CCN(c4nnc(N5CCCC5=O)s4)CC3)CC2)c1	5%	-42%	23µM*	?	?	?
Cc1ccc2cc(CN(CC3CCCO3)C(=S)NCc3ccco3)c(=O)[nH]c2c1 (stereo not given)	3%	-47%	-2%	?	-11%	-14%
CCOc1ccccc1NC(=O)c1ccc2ccccc2c1	nt	-22%	8%	10	4%	?
CC(=O)Nc1ccc(NS(=O)(=O)c2cc(-c3cnc(C4CC4)o3)ccc2C)cc1	-1%	-14%	2.9µM*	41	8%	2.3µM*
